# Measurements: PubChem BioAssay (Tox21)
# Inconclusive results are not listed. The source made the active and inactive calls. Calls follow the shape of the dose curve; as a rule, active = well fitted activation curve with a large enough effect in the signal ratio in the repeat runs (not every such curve was filed as active); inconclusive = weak or mixed curves, or effect the other way; inactive = flat fitted curve, though single readings scatter; the % refers to the signal ratio.
# Target: Estrogen receptor beta (Homo sapiens) (UniProt Q92731)
# Assay: qHTS assay to identify small molecule agonists of the estrogen receptor beta (ER-beta) signaling pathway (AID 1259377)
# Conditions: ER-beta-UAS-bla HEK293T, beta-lactamase FRET ratio, 16 h; series mostly up to 92.4 µM; activation: at the top concentration
# Text: U.S. Tox21 Program National Center for Advancing Translational Sciences [NCATS] NIH Chemical Genomics Center [NCGC] U.S. Environmental Protection Agency [EPA] National Institutes of Environmental Health Sciences [NIEHS] National Toxicology Program [NTP] U.S. Food and Drug Administration [FDA] Tox21 Assay Overview: Estrogen receptor (ER), a nuclear hormone receptor, plays an important role in development, metabolic homeostasis and reproduction. Two subtypes of ER, ER-alpha and ER-beta, have similar expression patterns with some uniqueness in both types. Endocrine disrupting chemicals (EDCs) and their interactions with steroid hormone receptors like ER causes disruption of normal endocrine function. To identify the compounds that activate ER signaling, an ER beta-UAS-bla GripTite cell line (Life technologies, Madison, WI, USA) containing a beta-lactamase reporter gene under the control of an Upstream Activator Sequence (UAS) was used to screen Tox21 10K compound library.
# Tox21 Assay Protocol Summary: ER-beta-UAS-bla HEK293T cells were dispensed at 2,000 cells/5 uL of assay medium containing 2% charcoal stripped FBS per well into black wall/clear-bottom 1536-well plates using a Multidrop Combi (ThermoFisher Scientific, Waltham, MA) dispenser. After the assay plates were incubated at a 37C and 5% CO2 for 6 hr, 23 nL of compounds dissolved in DMSO, positive controls or DMSO only was transferred to the assay plate by a Pintool station (Kalypsys, San Diego, CA). The plates were incubated at 37C and 5% CO2 for 16 hr. Then 1 uL of LiveBLAzerTM B/G FRET substrate was added using a BioRAPTR FRD (Flying Reagent Dispenser, Aurora Discovery, San Diego, CA). After the plates were incubated at room temperature for 2 hours, fluorescence intensity was measured by an Envision plate reader (PerkinElmer, Shelton, CT).
# % is scaled to controls: 0 for no effect and ±100 for the full control effect; potency is read from the fitted curve at half-maximal effect.
# Sequence of Estrogen receptor beta (Homo sapiens) (Q92731 whole entry, looked up): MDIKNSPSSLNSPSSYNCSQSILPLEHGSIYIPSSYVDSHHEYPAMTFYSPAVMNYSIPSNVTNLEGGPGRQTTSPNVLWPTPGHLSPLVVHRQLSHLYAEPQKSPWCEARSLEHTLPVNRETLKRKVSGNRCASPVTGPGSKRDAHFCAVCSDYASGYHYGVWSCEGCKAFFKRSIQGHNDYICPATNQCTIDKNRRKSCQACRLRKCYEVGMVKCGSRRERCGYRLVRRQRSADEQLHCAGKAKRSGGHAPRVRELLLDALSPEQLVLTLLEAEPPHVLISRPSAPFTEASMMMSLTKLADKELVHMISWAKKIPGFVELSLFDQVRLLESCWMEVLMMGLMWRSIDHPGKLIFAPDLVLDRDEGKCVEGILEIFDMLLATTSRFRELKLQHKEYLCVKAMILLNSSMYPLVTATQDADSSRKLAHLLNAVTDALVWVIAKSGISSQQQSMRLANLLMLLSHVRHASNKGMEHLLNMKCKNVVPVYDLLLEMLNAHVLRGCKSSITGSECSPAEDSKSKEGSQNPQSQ
SMILES,activation,Potency
CCC1NC(=O)c2cc(S(N)(=O)=O)c(Cl)cc2N1 (stereo not given),3.67% [at 42.5 µM] (inactive),
O=C(CCc1ccc(O)cc1)c1c(O)cc(O)cc1O,,7.01 µM (active)
Nc1ncnc2c1ncn2[C@H]1CC[C@@H](CO)O1,-1.11% (inactive),
CC(C)Nc1cccnc1N1CCN(C(=O)c2cc3cc(NS(C)(=O)=O)ccc3[nH]2)CC1,-0.0573% [at 42.5 µM] (inactive),
COC(=O)CS,5.15% (inactive),
c1ccc2sc(SN(C3CCCCC3)C3CCCCC3)nc2c1,4.92% (inactive),
CCCCC(CC)CN (stereo not given),-0.288% (inactive),
CCCCCCC(C)(C)C(=O)O,-2.56% (inactive),
CCCCCCCCCI,1.06% (inactive),
CCC(=O)OC,-1.12% (inactive),
C=CC(=O)OCC1CC2CC1C1CCC(COC(=O)C=C)C21 (stereo not given),0.0191% (inactive),
CC(=O)c1ccc([N+](=O)[O-])cc1,-3.33% (inactive),
C[C@@H](O)[C@H]1C(=O)N2C(C(=O)O)=C([C@H]3CCCO3)S[C@H]12,-3.89% [at 42.5 µM] (inactive),
C[C@@H](CN(C)C)CN1c2ccccc2Sc2ccccc21,-5.87% [at 42.5 µM] (inactive),
C[C@H]1C[C@H](O)c2ccsc2S1(=O)=O,6.22% [at 42.5 µM] (inactive),
CCN(CC)CCNC(=O)COc1ccc(OC)cc1,0.623% [at 42.5 µM] (inactive),
FC(F)(F)c1ccccc1Cl,-2.3% (inactive),
Cc1cc2c(OCC(CNC(C)(C)C)OC(=O)c3ccccc3)cccc2[nH]1 (stereo not given),1.05% [at 42.5 µM] (inactive),
C=C1C[C@@]23CC[C@H]4[C@@](C)(CCC[C@@]4(C)C(=O)O[C@@H]4O[C@H](CO)[C@@H](O)[C@H](O)[C@H]4O)[C@@H]2CC[C@]1(O[C@@H]1O[C@H](CO)[C@@H](O)[C@H](O[C@@H]2O[C@H](CO)[C@@H](O)[C@H](O)[C@H]2O)[C@H]1O[C@@H]1O[C@H](CO)[C@@H](O)[C@H](O)[C@H]1O)C3,3.12% (inactive),
CC(C)=CCC/C(C)=C/CC/C(C)=C/C(=O)OCC(=O)[C@@]1(O)CC[C@H]2[C@@H]3CCC4=CC(=O)C=C[C@]4(C)[C@H]3[C@@H](O)C[C@@]21C,-4.7% [at 42.5 µM] (inactive),

SMILES,activation,Potency
O=C1NC(=O)c2cc([N+](=O)[O-])ccc21,5.83% (inactive),
C=C1CCC2CC1C2(C)C (stereo not given),0.635% (inactive),
O=C(Cn1ccnc1[N+](=O)[O-])NCCO,-1.85% [at 42.5 µM] (inactive),
CC(O)c1ccccc1 (stereo not given),0.372% (inactive),
O=C(CCCN1CC=C(n2c(=O)[nH]c3ccccc32)CC1)c1ccc(F)cc1,-4.59% [at 42.5 µM] (inactive),
CCC(=O)C1CC(C(C)C)CC=C1C (stereo not given),-1.82% (inactive),
Clc1cc(Cl)nc(Cl)n1,-1.02% (inactive),
Cc1cscn1,0.717% (inactive),
CCOc1cccc(-n2cc(C(=O)N3CCN(c4cc(C(=O)O)c5ccccc5c4)CC3)nc2-c2ccc(C)cc2)c1,-4.28% (inactive),
O=C1C(=O)c2ccccc2C(O)=C1C1CCC(c2ccc(Cl)cc2)CC1 (stereo not given),-0.852% [at 42.5 µM] (inactive),
CC(CCC(=O)O)C(=O)O (stereo not given),-2.39% (inactive),
CC(C)(C)CC(=O)OCC(=O)[C@@]1(O)CC[C@H]2[C@@H]3CCC4=CC(=O)C=C[C@]4(C)[C@H]3[C@@H](O)C[C@@]21C,-4.12% [at 42.5 µM] (inactive),
CCCCCCCCN,-0.0584% (inactive),
Oc1cccc(O)c1O,8.87% (inactive),
C=Cc1ccc(S(=O)(=O)O)cc1,0.265% (inactive),
CCn1cc(C(=O)O)c(=O)c2cc(F)c(N3CCNCC3)cc21,0.548% [at 42.5 µM] (inactive),
CC1(C)O[C@@H]2C[C@H]3[C@@H]4C[C@H](F)C5=CC(=O)C=C[C@]5(C)[C@H]4[C@@H](O)C[C@]3(C)[C@]2(C(=O)CO)O1,-3.47% [at 42.5 µM] (inactive),
C=C(C)C(=O)OCCCCCCCCCCCCC,-1.03% (inactive),
CC(C)=CC(=O)C=C(C)C,-0.304% (inactive),
CCOC(=O)C1=C(C)NC(C)=C(C(=O)OC)C1c1cccc(Cl)c1Cl (stereo not given),-0.752% [at 42.5 µM] (inactive),
